Screens deposited in PubChem BioAssay by several laboratories.
tim23-1 inh: tim23-1 yeast growth inhibition. S. cerevisiae tim23-1 growth, BacTiter-Glo luminescence, 24 h. inhibition, % at 20 µM. actives 1.3% (n = 330,000). AID 463212;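 active = growth inhibition of the mutant yeast at or above 50%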;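 note: temperature-sensitive mutant grown at 25 °C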
tim10-1 inh: tim10-1 yeast growth inhibition. S. cerevisiae tim10-1 ts strain growth, BacTiter-Glo, 24 h. inhibition, % at 20 µM. actives 2.2% (n = 330,000);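 active = inhibition of at least 40%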;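 note: mutant grown at 25 °C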
PfHsp90 yeast 2: inhibits growth of yeast expressing Plasmodium falciparum Hsp90 | S. cerevisiae expressing PfHsp90, BacTiter-Glo ATP, 48 h; yeast lacking PDR1 and PDR3 efflux regulators | inhibition, % at 9.4 µM | actives 0.32% (n = 310,000);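 active = every replicate shows inhibition above about 80%, whatever the replicate mean, limit read from the data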
NALP3 yeast inh: blocks the NALP3 inflammasome reconstituted in yeast | AID 2825 | inhibition, % at 10 µM | actives 0.39% (n = 330,000) | Yeast reconstituted NLRP3/ASC/caspase-1, beta-gal luminescence, 24 h;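 active = inhibition of 50% or more; inactive = inhibition below 50%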
TIM10 inh: TIM10 yeast growth inhibition | S. cerevisiae TIM10 strain growth, BacTiter-Glo luminescence, 24 h | inhibition, % at 10 µM | actives 1.4% (n = 330,000);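 active = inhibition of 40% or more at the single tested concentration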;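 note: wild-type TIM10 isogenic control strain grown at permissive 25 °C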
tim10-1 confirm: tim10-1 yeast growth inhibition, confirmed | S. cerevisiae tim10-1 ts strain growth, BacTiter-Glo, 24 h | AID 463213 | inhibition, % at 20 µM | actives 56% (n = 7,400) | shares compounds with tim10-1 inh;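 active = inhibition of yeast growth at or above a set limit in either of two repeat tests at 20 µM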;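 note: tim10-1 mutant grown at permissive 25 °C to find synthetic lethal compounds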
TIM10 conf: confirmation of TIM10 yeast growth inhibitors. shares compounds with TIM10 inh. S. cerevisiae tim10 strain growth, BacTiter-Glo luminescence, 24 h. AID 463215. inhibition, % at 10 µM. actives 63% (n = 4,600);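 active = inhibition of yeast growth at or above a set limit in either of two replicates at 10 µM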; note: this counterscreen used the strain with wild-type TIM10
tim23-1 confirm: confirmation of tim23-1 mutant yeast growth inhibitors | AID 463218 | shares compounds with tim23-1 inh | actives 83% (n = 4,400) | S. cerevisiae tim23-1 growth, BacTiter-Glo luminescence, 24 h | inhibition, % at 20 µM;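 active = inhibition above about 39% in either of two replicate wells at 20 µM, limit read from the data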;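 note: temperature-sensitive tim23-1 mutant grown at 25 °C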
A number is an active result; - = inactive; . = no result shown. Sampled rows, rich in hits. Any-hit rate of the full collection: about 3.7%.

SMILES	tim23-1 inh	tim10-1 inh	PfHsp90 yeast 2	NALP3 yeast inh	TIM10 inh	tim10-1 confirm	tim23-1 confirm	others
N#C/C(=C\c1ccccc1C(F)(F)F)C(=O)Nc1ccccc1	52	57	-	-	73	58	63	TIM10 conf=61
COc1ccc(OC)c(/C=c2\sc3nc(-c4cccs4)nn3c2=O)c1	52.8	48.9	-	-	-	37.0	47.0
O=C(COC(=O)c1ccc([N+](=O)[O-])o1)Nc1cccc(S(=O)(=O)N2CCCCC2)c1	-	-	.	-	-	.	.
CCOc1ccccc1NC(=S)NCCc1ccc(F)cc1	-	-	-	-	-	.	.
O=C(/C=C/c1cccc(Cl)c1)c1ccc([N+](=O)[O-])o1	95	94	108	-	96	96	99	TIM10 conf=99
CCOC(=O)C1CCN(C(=O)c2ccc(OCC(=O)Nc3cccc(C(F)(F)F)c3)cc2)CC1	54	56	-	-	54	56	53	TIM10 conf=53
Oc1c(CN2CCc3ccccc3C2)cc(Cl)c2cccnc12	56	-	102	-	43	.	54	TIM10 conf=41
N#C/C(=C\c1cccc([N+](=O)[O-])c1)c1ccccn1	63	56	-	-	-	72	56
O=C(Nc1ccncc1)c1cccc(F)c1	-	-	-	-	-	.	.
CCc1cccc(CC)c1NC(=O)c1ccccc1	-	-	-	-	-	.	.
Cc1cccc(C)c1NC(=S)NC(=O)CCc1ccccc1	56	51	-	-	47	35	42	TIM10 conf=36
Cn1c(CC(=O)NNC(=O)c2ccc(Cl)nc2)nc2ccccc21	-	-	-	-	-	.	.
COc1ccc(C2CC(=O)C(C=NCCCO)=C(O)C2)cc1 (stereo unspecified)	-	-	-	-	-	.	.
Cc1ccc(CNC(=O)COC(=O)c2cc(=O)[nH]c3ccccc23)cc1	-	-	-	-	-	.	.
CC1(C)Cc2ccccc2-c2nc3n(c(=O)c21)CCCS3	50.8	42.1	-	-	-	33.0	59.8
Cc1cc(OCc2cc(C(=O)N3CCC(Oc4cccnc4)CC3)no2)cc(C)c1Cl	51	61	-	-	41	38	55	TIM10 conf=47
CC(C)OC(=O)n1c(=S)oc2ccccc21	76.3	53.3	-	-	47.0	36.8	67.3	TIM10 conf=-
Cc1ccc(S(=O)(=O)N2CCCC2CNC(=O)c2ccccc2)cc1 (stereo unspecified)	-	-	-	-	-	.	.
COc1ccc(-c2nnc(N3CCCCC3)c3ccccc23)cc1	60.2	51.4	-	-	-	47.5	55.5
CC(=O)c1cnc2c(-c3ccccc3)c(-c3ccccc3)nn2c1C	-	-	-	-	-	.	.
Cc1cc(NCCOCCO)n2ncc(-c3ccc(Cl)cc3)c2n1	-	57	-	-	42	44	.	TIM10 conf=50
Cc1sc2ncnc(SCc3ccc(C(=O)O)cc3)c2c1C	-	-	-	-	-	.	.
O=C(O)c1ccc(Cl)c(NC(=O)C2CCCN2S(=O)(=O)c2cccc3nsnc23)c1 (stereo unspecified)	-	-	-	-	-	.	.
Cn1cc(CN2CCC(N3CCNC(=O)CC3)CC2)c(-c2ccccc2F)n1	-	-	-	-	-	.	.
COc1ccc(/C(N)=N/OC(=O)c2cccc([N+](=O)[O-])c2)cc1	66	42	-	-	-	54	74
SMILES	tim23-1 inh	tim10-1 inh	PfHsp90 yeast 2	NALP3 yeast inh	TIM10 inh	tim10-1 confirm	tim23-1 confirm	others
N/C(=N\OC(=O)c1cccc(Br)c1)c1ccccc1	83	66	-	-	83	58	73	TIM10 conf=86
Cc1nc2c(ccc3nc(NC(=O)C4CC4)sc32)s1	68.0	52.7	.	-	65.1	53.5	71.3	TIM10 conf=53.7
O=C1c2cccc3cc([N+](=O)[O-])cc(c23)C(=O)N1CC1CCCO1 (stereo unspecified)	52	41	-	-	-	-	44
NC(=O)c1ccccc1NC(=O)/C=C/c1ccc(Cl)cc1	-	-	-	-	-	.	.
N#C/C(=C\c1ccccc1[N+](=O)[O-])C(=O)NCc1ccccc1	71.0	49.1	-	-	45.6	54.5	74.2	TIM10 conf=50.7
CCc1ccc(N(CC(=O)NCCc2ccccc2)C(=O)CCC(=O)Nc2ccccn2)cc1	-	-	-	-	-	.	.
CCn1c2ccccc2c2cc(/C=N/n3cnnc3)ccc21	-	-	-	-	-	.	.
